# Hit rate of the full screen: of about 220,000 compounds, about 2,400 (1.1%) were called active. Another 7% or so got no clear call; they are omitted. This excerpt belongs to a sample that is enriched for actives. Values without a mark were called inactive. The call rests on the fitted dose curve; in most records, active means well fitted inhibition curve with a large enough effect; inconclusive means small, poorly fitted or top-dose-only effect, or effect the other way; inactive means no such curve, though single readings can be large or run the other way.
# Experiment: qHTS Multiplex Assay to Identify Dual Action Probes in a Cell Model of Huntington: Aggregate Formation (GFP); further: nearly all actives have a fitted effect of over 60% in size
# Settings: PC12 HttQ103-GFP aggregates, Acumen cytometry, 40 h; series mostly up to 9.22 µM; activity change, negative = inhibition: at the top concentration
# Method in brief: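 PC12/HTTQ103-GFP, ecdysone-inducible; teb 100 nM; cpd qHTS titration; GFP aggregates read on laser cytometer, Ex 488/Em 500-530 nm.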
# On the % scale 0 is the no-effect control and ±100 the full control effect; potency means the concentration at half of the fitted maximal effect.
SMILES,"activity change, negative = inhibition",Potency
CCN(CC)S(=O)(=O)c1ccc(N(C)Cc2ccc(C(F)(F)F)cc2)nc1,,10 µM (active)
Cn1cc(/C=C/c2nc3ccccc3c(=O)n2-c2cccc([N+](=O)[O-])c2)c2ccccc21,10.7% [at 46.1 µM],
Cc1ccc(NC(=O)C(C)c2cccc(C(=O)c3ccccc3)c2)cc1 (centres undefined),,25.1 µM (active)
CCN(CCNC(=O)C1=C(C)C(=O)OC12CCC(C)CC2)c1ccccc1 (centres undefined),-10.9%,
O=C(c1ccco1)N1CCN(CCOc2ccccc2)CC1,12.3%,
O=C(Nc1cc(C(F)(F)F)ccc1Cl)c1cc(C2CC2)on1,-12.3% [at 46.1 µM],
FC(F)(F)c1cccc(NC(=S)Nc2cccc(Cl)c2)c1,-6.26% [at 46.1 µM],
O=c1[nH]c(N2CCN(Cc3ccc4c(c3)OCO4)CC2)nc2c1CCCC2,7.27% [at 46.1 µM],
FC(F)(F)c1ccc(-n2cn[nH]c2=S)cc1,-29%,
COCCN1C(=O)N[C@@H](c2ccccc2)C(C(=O)OC)=C1C,17.3% [at 46.1 µM],
O=C(N/N=C\c1cccc(Br)c1)c1ccccc1-n1cccc1,-0.974% [at 46.1 µM],
COC(=O)C1=C(C)Nc2ncnn2C1c1cccnc1 (centres undefined),-8.05% [at 46.1 µM],
O=C(C1=C(O)C(=O)N(CCOCCO)C1c1ccccn1)c1cccs1 (centres undefined),-9.5%,
CCCCN(CCCC)CC(O)Cn1c2ccccc2c(=O)c2ccccc21 (centres undefined),-13.4%,
CCOC(=O)N1CCN(C(=O)C2CCN(Cc3ccc(OC)cc3OC)CC2)CC1,4.49% [at 46.1 µM],
COc1cccc(NC(=O)CN(C)S(=O)(=O)c2ccc(C)cc2)c1,28% [at 46.1 µM],
Nc1ccc(C(=O)Nc2ccccc2N)cc1,2.49% [at 46.1 µM],
Fc1ccc(-c2csc(-c3ccc(C4SCCS4)cc3)n2)cc1F,-8.2%,
O=S(=O)(Nc1ccc(OC(F)(F)F)cc1)c1cccc2nonc12,0.873%,
COc1ccc(Cl)cc1C(=O)NNC(=O)c1nc2nc(C)cc(C)n2n1,16.4%,
Cc1ccc2c(c1)c1ncn(CCC3=CCCCC3)c(=O)c1n2C,-3.8% [at 46.1 µM],
C/C=C/C=N/NC(=O)c1ccncc1,11.7% [at 46.1 µM],
Cn1nc(-c2ccc(Cl)cc2)c2cc(C(=O)NCc3ccco3)sc21,,20 µM (active)
COc1cccc(-c2nnc(NC(=O)c3ccc(S(=O)(=O)N(CC(C)C)CC(C)C)cc3)o2)c1,,5.01 µM (active)
COC(=O)[C@@H]1CC2=CC(=O)CC[C@]2(C)[C@@]23O[C@@H]2C[C@@]2(C)[C@@H](CC[C@@]24CCC(=O)O4)[C@H]13,7.77% [at 46.1 µM],
Cc1nc(SCC(=O)N2CCc3ccccc3C2)c2c(C)c(C)sc2n1,,14.1 µM (active)
O=C(Nc1ccc(N2CCN(C(=O)c3ccccc3)CC2)c(Cl)c1)c1cccnc1,,22.4 µM (active)

SMILES,"activity change, negative = inhibition",Potency
O=C(CSc1nc2[nH]ncc2c(=O)n1-c1ccccc1)N1CCCc2ccccc21,1.39% [at 46.1 µM],
O=C(O)CCCCCNc1ncnc2ccc(Br)cc12,-18.6%,
O=C(Nc1ccncc1)c1c(F)cccc1F,,12.6 µM (active)
O=C(O)Cc1csc(NC(=O)CSc2nnnn2-c2ccc(O)cc2)n1,-3.49%,
COC(=O)c1cc(NC(=O)c2cccnc2)ccc1N1CCOCC1,1.39%,
COc1ccc(-c2cc(C(F)(F)F)nc(SCCC(=O)NCc3ccco3)n2)cc1,-15.2% [at 46.1 µM],
COc1ccc(C(=O)Nc2ccc(S(=O)(=O)NC(C)C)cc2)cc1,-3.78% [at 46.1 µM],
CCOC(=O)c1sc(NC(=O)CSc2ncccn2)c(C#N)c1C,-1.2% [at 46.1 µM],
O=C(CNC(=O)c1ccc(-c2ccccc2)cc1)OCc1ccc(Cl)cc1,17.4% [at 46.1 µM],
Cc1c(NC(=O)CN2C(=O)C(=O)N(Cc3ccccc3)C2=O)c(=O)n(-c2ccccc2)n1C,0.334%,
c1ccc(Nc2nc(N3CCOCC3)c3ccccc3n2)cc1,,12.6 µM (active)
O=[N+]([O-])c1cc(Br)c(O)c(/C=N/Nc2nc3ccccc3s2)c1,,5.01 µM (active)
Cc1nc2ccccc2c(-c2ccccc2)c1C(=O)c1ccccc1,-13.7% [at 46.1 µM],
CN(C)c1ccc(/C=C/C(=O)c2ccc(O)cc2)cc1[N+](=O)[O-],-9.72%,
NC(=O)[C@H]1CC2(CC(c3cccc(NC(=O)[C@H]4CCC(=O)N4)c3)=NO2)CN1C(=O)c1ccccc1C(=O)c1ccccc1 (some centres undefined),-14.4%,
CCCCNC(=O)OCCSCCS(=O)(=O)c1ccc(Cl)cc1,6.92%,
Cn1c(CSCC(=O)Nc2ccccc2)nnc1SCc1ccccc1,-3.46%,
Cc1ccc(C(=O)O)cc1S(=O)(=O)NCC1CCCO1 (centres undefined),,3.98 µM (active)
Cn1cc(S(=O)(=O)NC(c2ccccc2)c2ccccc2)c(=O)n(C)c1=O,25.8%,
N#Cc1ccc(C(=O)Nc2nc(-c3cccs3)c(C(=O)C(F)(F)F)s2)cc1,,2.82 µM (active)
Brc1ccc(-c2n(-c3ccccn3)c3ccccc3[n+]2-c2ccccn2)cc1,8.85%,
O=C(CSc1nc(-c2ccco2)cc(C(F)(F)F)n1)N1CCc2ccccc2C1,9.77% [at 46.1 µM],
O=C(Cc1c(F)cccc1Cl)Nc1ccc(-n2cnnn2)cc1,-5.01% [at 46.1 µM],
Cc1oc2c(c1C(=O)N1CCOCC1)C(=O)c1ccccc1C2=O,,10 µM (active)
CC(C)(C)c1nnc(NC(=O)C2c3ccccc3Oc3ccccc32)s1,-14.3%,
COC(=O)C1=C(C)N(C)C(=S)NC1c1cc(OC)ccc1OC (centres undefined),-3.02% [at 46.1 µM],
COc1ccc(-c2cc(C(F)(F)F)nc(SCC(=O)Nc3ccc4c(c3)OCO4)n2)cc1OC,-7.98% [at 46.1 µM],

# — PubChem BioAssay AID1688 (National Center for Advancing Translational Sciences (NCATS), 2009)
